This note sets out measurements from PubChem BioAssay AID2638 (Johns Hopkins Ion Channel Center, 2010).

Molecules are shown by their SMILES. Calls of active or inactive are those of the source.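 Rule for the calls: active = compound restoring hERG potassium channel current, after block by a reference inhibitor, at any concentration tried; inactive = no current restored at any concentration tried.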

In the test the target is Voltage-gated inwardly rectifying potassium channel KCNH2 (Homo sapiens) (UniProt Q12809). The experiment in a line: concentration dependence of hERG rescue from dofetilide, dose response, manual patch clamp, HEK293 cells (AID 2638). Conditions: tail current; current remaining: measured here: rescue from 100 nM dofetilide block, at 50 µM, stronger effect = higher value unless noted; series mostly up to 100 µM; potentiation: at the top concentration. Background: hERG is a cardiac potassium channel; its block is linked to QT prolongation.
Voltage-gated inwardly rectifying potassium channel KCNH2 (Homo sapiens), sequence (Q12809 whole entry, looked up): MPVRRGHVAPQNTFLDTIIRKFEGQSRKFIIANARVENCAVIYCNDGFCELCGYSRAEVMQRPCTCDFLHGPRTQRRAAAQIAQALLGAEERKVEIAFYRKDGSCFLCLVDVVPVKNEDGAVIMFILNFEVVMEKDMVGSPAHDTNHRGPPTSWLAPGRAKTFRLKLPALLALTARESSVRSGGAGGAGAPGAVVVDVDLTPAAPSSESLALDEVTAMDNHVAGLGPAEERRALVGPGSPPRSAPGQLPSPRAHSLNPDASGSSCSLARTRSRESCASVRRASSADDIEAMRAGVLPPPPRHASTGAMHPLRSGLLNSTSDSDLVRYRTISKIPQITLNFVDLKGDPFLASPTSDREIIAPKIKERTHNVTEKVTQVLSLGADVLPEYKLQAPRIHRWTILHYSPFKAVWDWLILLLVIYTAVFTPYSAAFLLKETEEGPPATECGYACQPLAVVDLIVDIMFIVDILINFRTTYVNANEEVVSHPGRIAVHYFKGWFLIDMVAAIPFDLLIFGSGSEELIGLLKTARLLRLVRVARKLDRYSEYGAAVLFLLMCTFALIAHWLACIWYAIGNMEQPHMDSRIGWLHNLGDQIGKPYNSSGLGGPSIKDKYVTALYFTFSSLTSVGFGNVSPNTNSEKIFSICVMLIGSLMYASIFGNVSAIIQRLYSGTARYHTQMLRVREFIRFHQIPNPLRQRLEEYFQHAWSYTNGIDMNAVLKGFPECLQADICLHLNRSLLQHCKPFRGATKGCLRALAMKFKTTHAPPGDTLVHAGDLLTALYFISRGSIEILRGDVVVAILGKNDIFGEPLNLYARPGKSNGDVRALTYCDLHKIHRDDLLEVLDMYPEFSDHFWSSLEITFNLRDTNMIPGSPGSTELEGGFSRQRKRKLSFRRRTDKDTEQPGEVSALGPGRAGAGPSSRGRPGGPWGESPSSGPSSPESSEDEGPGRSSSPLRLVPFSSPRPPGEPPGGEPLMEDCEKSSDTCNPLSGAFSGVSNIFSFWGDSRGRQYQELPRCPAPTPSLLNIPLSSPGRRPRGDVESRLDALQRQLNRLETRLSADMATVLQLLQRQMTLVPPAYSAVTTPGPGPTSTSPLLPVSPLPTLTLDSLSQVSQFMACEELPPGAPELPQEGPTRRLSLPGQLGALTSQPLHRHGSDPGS
As to `CCC1CCCCN1C(=S)NC(=O)c1cccs1` (centres undefined), the current remaining was 46.5% [measured here: rescue from 100 nM dofetilide block, at 10 µM, stronger effect = higher value].
On the same count and under the same terms, under `O=C(O)c1cc(Cl)ccc1Nc1nc2cc(Cl)ccc2o1` stands 4.15%.
As to `O=C(COc1ccc2ccccc2c1Br)Nc1cccnc1`, the “potentiation” value is 383% (inactive) and the current remaining was found to be 1%.
